The sequences below were run against RUNX1 (UniProt Q01196) (assay: RUNX1 binding intensity (PBM fluorescence) in presence of ETS1, normalised to RUNX1-only experiment (arbitrary fluorescence units); higher = stronger binding). Settings: RUNX1 concentration 2 nM; ETS1 concentration 25 nM.
Protocol: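 Cooperative gcPBM on 36-bp genomic probes with neighbouring ETS1 and RUNX1 sites. Recombinant human RUNX1 (2 nM) was incubated alone or with ETS1 (25 nM) and detected with anti-RUNX1 antibody plus Alexa488 secondary. Values are medians over 4 replicate spots; the RUNX1+ETS1 data were normalised to the RUNX1-only data. The probes sit in constant array flanks that are not printed.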
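Note: Full-length recombinant human ETS1 or RUNX1 bound to double-stranded 36-bp genomic probes on microarrays, detected by protein-specific primary antibody and Alexa488 secondary, spot fluorescence as median of four replicate spots.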

Chain of RUNX1 (Q01196 whole entry): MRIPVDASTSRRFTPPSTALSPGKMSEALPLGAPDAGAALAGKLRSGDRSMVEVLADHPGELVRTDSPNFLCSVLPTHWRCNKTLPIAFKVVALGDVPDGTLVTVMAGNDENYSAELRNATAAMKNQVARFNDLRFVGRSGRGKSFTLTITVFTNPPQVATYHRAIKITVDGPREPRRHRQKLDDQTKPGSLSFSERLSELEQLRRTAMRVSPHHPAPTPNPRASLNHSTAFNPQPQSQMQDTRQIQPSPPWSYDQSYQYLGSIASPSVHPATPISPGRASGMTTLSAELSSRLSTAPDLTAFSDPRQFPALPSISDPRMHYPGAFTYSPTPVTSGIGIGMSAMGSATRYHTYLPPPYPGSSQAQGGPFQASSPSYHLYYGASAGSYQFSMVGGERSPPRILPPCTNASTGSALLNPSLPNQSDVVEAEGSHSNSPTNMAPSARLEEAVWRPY

Sequence	RUNX1 binding intensity
AGGACGGGCGGAAGTGGCTGCGGTGGATGGTGGGAG	3180
GCAGCTCTGGCAGGATGCGGTTAAATATGTAGCCAC	11300
GAAGTCACTCAGGGAGGAAACCACAGGGCCGGTCCG	863
ACAGACCAGGGGATTTCCTGTGGGTGGAGTCCTCAG	1500
TCTAACGCTGAAGGAGGATGTGGTTTCCTATTGGAC	2110
CCGCTTCCGGCCTTCGCCCGGCTTACCCGCGTCGCA	2920
GCCCGGAAGCGCGACGCTGGAGCTGCGGGGTTACCA	882
GGACCCAGCAGAGGATGTGGTTACAGGGCCATGATA	2170
AGTCAGCAGAGAGGAAGTGGTTAGTCCTGCCTTGAA	1870
ACTCACACCACGGAAACTGCGGCTCGGCAGGCTGAG	885
CTCCGATTGAGAACAGGAAGCCACAGGCCAATACAA	931
CTGGTTTCATTTCCGGGTGCGGCTTCTGTCATAAAG	2460
ACGGTGTGTCTCATTTCCTGTGGGTAACAGGCACCA	1720
GCTGAGGCCGGAAGAGGGTGGGGCCGCGGTGGCTAG	1260
AAGTTCTTCCGGGTCTGCAGTCTGTGGTGTGTTTGC	1710
AGCGCGCCGCCGACCGGATGCGGGAACTGGGCTCGG	1550
GCGGAGCGAGCGGCCGGATGCGGTCACCATAGAGAC	8090
TTAGATGTGCCTACATCCTGACCTCAAAAACCTCTG	957
AACAGCACACAGGAAGTTACCGCTGAAGCAAAGGAG	1250
AAGTGGAGAGCGGAAGTGAGCTGTGGGTGACTGCAG	1240

Sequence	RUNX1 binding intensity
GAGTACAGGAAATGCAAAGTAAAACCACAGTGAGAT	1850
TGTATAACATCCTCATGTTCTGTGGGTGAGTTGAGC	871
AGTGGAGTAGGAACCGGAAAACCACAATAAGTCCCA	3630
CTTAGCGGAAGAGGCGTGACCCAGGCGTACCGCAGG	870
ATCTTACCCCGGAAATGACAACAGTGCCGCAAACTG	1620
CCGGGCTGCGGAAGGCGGGAATTCTGCGGTTCGCGG	1720
TACCCAGAAAGGAAGTGGAACCTGCGGTGAGGCCCC	1950
TAAGCAGGGAATAGAGGAAGTGGTTTTGTCTCAGGC	1780
AACAACTGACCGGACAGAACACAGCCACAAAACACG	928
AGCTTGACGAAGGCTTCCTGTGGTTTGGGTTGATGT	1530
CCTCGGTTCGGAAACGGCGAAAGCAAACCGCAAGGA	3120
TGGAAGCGGCTTCCGGGGTGAATGCGGTTGGATCGT	3030
AGGAGAACTTCCGCCCTTACTATATTACCGCCGGTA	1520
CATAGGAAGTGCTCAGCTCTCCTCCACCGCAAGTTT	879
GGAGAGTTGACTTCCGGCGGCTTGTGGGAGTGCTGG	1820
CCAACAGTACCCTTCCTCCCTTAACCACAAGACTGA	6290
CCTGAAGCTCATGCGGAAAACCCACAAAGGGGTGCC	828
TACAGCTTCCTTCACCCCACTTGTGGCCTGGGTTAC	913
TGCCTTCTACTCCGGAACTCAGACCGCTGCCTTCTA	946
GAAAACACAGGAAGCCGTCCGCGCAACCGCGTTGCA	1150

Reference: the supplement of paper PMC10681739
